PubChem BioAssay (NCATS)
Inconclusive results are not listed. Activity calls are given as the source filed them. Unless noted, the call rests on the fitted dose curve; in most records, active means well fitted curve in the direction sought with a large enough effect; inconclusive means small, poorly fitted or top-dose-only effect, or another doubt; inactive means no such curve, though single readings can be large; an effect the other way counts as inactive or inconclusive.

Experiments:
[1] = Cell Viability - BJ (AID 421; calls by dose curve;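 further: potency means the concentration at half of the fitted maximal effect; cells exposed to compound for 40 hours at 37 °C before readout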); settings: BJ fibroblast viability, qHTS
Method in brief: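 Luminescent ATP signal (CellTiter-Glo, 20 min at room temperature) served as the read-out of viable BJ cells after 40 hours of compound treatment. Responses were scaled between DMSO and 100 uM tamoxifen, and AC50 values were obtained by Hill modeling.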

[2] = Cell Viability - Jurkat (AID 426;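 active means dose-dependent loss of cell ATP signal giving a full or clear fitted curve, ranked by lower potency value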; further: potency means the concentration at half of the fitted maximal effect); settings: qHTS
Method in brief: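 Cytotoxicity taken as drop in cellular ATP (CellTiter-Glo luminescence, 20 min room temperature) after 40 hr, 37C treatment of 5000 Jurkat Clone E6-1 cells per well; concentration-response fitted with Hill equation for AC50.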

[3] = Cell Viability - Hek293 (AID 427;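 active means compounds whose dose-response curve shows a full or clear partial loss of cell viability, called from curve shape rather than a numeric limit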;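 further: potency means the concentration at half of the fitted maximal effect; cells exposed to compound for 40 hours at 37 °C before reading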); settings: qHTS
Method in brief: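 Luminescent ATP read-out (CellTiter-Glo, 20 min RT) after 40 hr compound exposure at 37 °C in complete medium. Signal normalized to DMSO (basal) and 100 uM tamoxifen (100% inhibition); concentration-response fitted with the standard Hill equation to give AC50.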

[4] = Cell Viability - HepG2 (AID 433; calls by dose curve;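 further: potency means the concentration at half of the fitted maximal effect; potency for ATP loss meaning cytotoxicity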); settings: qHTS
Method in brief: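 In this qHTS format, a 40 h, 37 °C compound incubation of HepG2 cells in complete medium precedes a 20 min CellTiter-Glo step at room temperature. Tamoxifen and doxorubicin serve as positive controls; Hill-equation fits yield AC50.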

[5] = Cell Viability - MRC5 (AID 434; calls by dose curve;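 further: potency means the concentration at half of the fitted maximal effect; potency reflects cytotoxicity seen as loss of intracellular ATP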); settings: MRC5 lung fibroblast viability, qHTS
Method in brief: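 AC50 values come from Hill-equation fits of intracellular ATP loss, measured by CellTiter-Glo luminescence. Normal lung fibroblasts (MRC5) had 40 hr compound treatment at 37 C, normalized between DMSO and 100 uM tamoxifen.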

[6] = Cell Viability - SK-N-SH (AID 435; calls by dose curve; further: potency means the concentration at half of the fitted maximal effect); settings: SK-N-SH neuroblastoma cell viability qHTS
Method in brief: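 Human neuroblastoma line, 40 h exposure at 37 °C, ATP quantified via luciferase luminescence; DMSO and 100 uM tamoxifen define 0 and 100% inhibition for AC50 fitting.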

[7] = molecular target: Mitogen-activated protein kinase 10 (Mus musculus) (UniProt Q61831); assay: JNK3 AlphaScreen Assay (AID 530; active means well fitted curve in either direction with a large enough effect, not every such curve was filed as active;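 further: kinase came from lysate of stimulated human HepG2 cells; signal reports phosphorylation of biotinylated GST-cJun 1-79 at Ser73 with 10 µM ATP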); settings: JNK3 lysate, c-Jun phosphorylation; series mostly up to 57.1 µM
Method in brief: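 qHTS titrations with 15 min compound pre-incubation before adding ATP (10 uM final). Read-out: AlphaScreen of Ser73-phosphorylated biotin-GST-cJun using HepG2 lysate JNK3 activated by IL-1β and TNFα.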

[8] = Cell Viability - N2a (AID 540); settings: N2a mouse neuroblastoma cell viability; series mostly up to 92.2 µM; further: nearly all actives have a fitted effect of over 45% in size
Method in brief: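 CellTiter-Glo ATP luminescence, read 20 min after reagent at room temperature, reported viability following 40 h compound treatment at 37 °C. N2a mouse neuroblastoma cells seeded 1500/well; Hill equation gave AC50.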

[9] = Cell Viability - NIH 3T3 (AID 541); settings: NIH 3T3 cell viability, qHTS; series mostly up to 92.2 µM; further: nearly all actives have a fitted effect of over 25% in size
Method in brief: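 Intracellular ATP (CellTiter-Glo luminescence, 20 min at room temperature) measured after 40 hr compound exposure at 37 °C of 1000 NIH 3T3 mouse fibroblasts/well in complete medium; AC50 derived by Hill-equation modelling of qHTS concentration-response curves.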

[10] = Cell Viability - HUV-EC-C (AID 542); settings: HUV-EC-C endothelial cell viability, qHTS; series mostly up to 92.2 µM; further: nearly all actives have a fitted effect of over 35% in size
Method in brief: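 CellTiter-Glo luminescence measured ATP loss in HUV-EC-C cells (1000/well) after 40 hr compound exposure at 37 °C, in complete culture medium. Concentration-response data were Hill-fitted to give AC50.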

[11] = Cell Viability - H-4-II-E (AID 543); settings: H-4-II-E rat hepatoma viability; series mostly up to 92.2 µM; further: nearly all actives have a fitted effect of over 35% in size
Method in brief: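 CellTiter-Glo luminescence (intracellular ATP) measured after 40 h compound exposure at 37 °C in H-4-II-E rat hepatoma cells seeded at 1500/well. Values are AC50s fitted with the standard Hill equation.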

[12] = Cell Viability - SH-SY5Y (AID 544); settings: SH-SY5Y neuroblastoma cell viability; series mostly up to 92.2 µM; further: nearly all actives have a fitted effect of over 55% in size
Method in brief: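 Cytotoxicity measured via ATP-dependent luciferase luminescence (CellTiter-Glo) following 40 h, 37 °C exposure of 1500 SH-SY5Y cells per well. Concentration-response data were fitted with the standard Hill equation to give AC50.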

[13] = Cell Viability - Renal Proximal Tubule (AID 545); settings: renal proximal tubule cells viability, primary cells of rat origin; series mostly up to 91.7 µM; further: nearly all actives have a fitted effect of over 40% in size
Method in brief: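 In this qHTS format, normal rat kidney-derived proximal tubule cells in complete culture medium receive compound titrations, then sit 40 hours at 37 °C before luciferase-based ATP quantitation; potency is reported as AC50 from concentration-response curves.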

[14] = Cell Viability - Mesenchymal (AID 546); settings: mesenchymal cells viability, qHTS; series mostly up to 91.7 µM;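 further: cells exposed to compound for 40 hours before reading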
Method in brief: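 CellTiter-Glo luminescence (intracellular ATP, 20 min room temperature) after 40 hr compound exposure at 37 °C of 1000 glomerulus-derived human kidney mesenchymal cells/well; AC50 values obtained by fitting qHTS concentration-response data to the Hill equation.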

[15] = Cellular Toxicity (caspase-3) HepG2 (AID 654); settings: HepG2 caspase-3 activation, luminescence, 0% = DMSO only, 100% = tamoxifen; series mostly up to 92.2 µM;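 further: cells exposed to compound for 16 hours before reading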
Method in brief: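 Caspase 3/7 activation is measured as a luminescence increase (aminoluciferin substrate) after 16 h compound exposure of human hepatocarcinoma HepG2 cells. AC50 values are Hill fits, scaled between DMSO baseline and 100 uM tamoxifen stimulation.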

[16] = Cellular Toxicity (caspase-3) Jurkat (AID 655); settings: Jurkat caspase-3 activation, luminescence, DMSO = 0%, tamoxifen = 100%; series mostly up to 92.2 µM;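 further: cells exposed to compound for 16 h at 37 °C before reading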
Method in brief: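 qHTS in human Jurkat T-cell leukemia line: 16 hr compound treatment at 37 °C, caspase-3/7 activity measured by Caspase-Glo luminescence. AC50 derived from Hill equation.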

[17] = Cellular Toxicity (caspase-3) HUV-EC-C (AID 656); settings: HUV-EC-C cells, caspase-3 activation (apoptosis), vehicle = 0, 100 µM tamoxifen = 100%; series mostly up to 92.2 µM
Method in brief: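 Concentration-dependent caspase 3/7 induction was assessed in HUV-EC-C cells exposed for 16 hours. Data scaled between DMSO and tamoxifen (100 uM) controls.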

[18] = Cellular Toxicity (caspase-3) SHSY5Y (AID 657); settings: SH-SY5Y caspase-3 activation, DMSO zero, 10 µM staurosporine = 100%; series mostly up to 91.7 µM;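 further: cells exposed to compound for 16 hours at 37 °C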
Method in brief: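 Readout: caspase-cleaved peptide-aminoluciferin substrate driving luciferase light in SH-SY5Y neuroblastoma cells after 16 h treatment. Response normalized to DMSO and 10 uM staurosporine controls.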

[19] = Cellular Toxicity (caspase-3) BJ (AID 658); settings: BJ fibroblasts, luminescence, normalized: DMSO 0%, staurosporine 100%; series mostly up to 91.7 µM
Method in brief: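 Caspase-Glo 3/7 luminescence, read 1 hr after reagent at room temperature, in normal BJ fibroblasts exposed 16 hours at 37 °C. AC50 values from Hill-equation concentration-response, scaled between DMSO basal and 10 uM staurosporine as 100%.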

[20] = Cellular Toxicity (caspase-3) MRC-5 (AID 659); settings: MRC-5 cells, luminescence, normalized: DMSO 0%, 10 µM staurosporine 100%; series mostly up to 91.7 µM
Method in brief: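 Luminescent Caspase-Glo 3/7 read-out (1 h, room temperature) after a 16 h, 37 °C compound exposure of MRC-5 lung fibroblasts at 1500 cells/well. Concentration-response AC50 from Hill equation; 0% DMSO, 100% 10 uM staurosporine.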

[21] = Cellular Toxicity (caspase-3) Mesangial (AID 660); settings: mesangial cells, normalized: DMSO 0%, 100 µM tamoxifen 100%; series mostly up to 91.7 µM;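 further: combined caspase 3 and 7 activity read by Caspase-Glo luminescence; cells exposed to compound for 16 h before the caspase read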
Method in brief: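 Caspase 3/7 activation measured by Caspase-Glo 3/7 luminescence (20 min, room temperature) following 16 h exposure of mesangial cells (1000/well); AC50 from Hill-equation fit, normalized to DMSO and 100 uM tamoxifen.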

[22] = Cellular Toxicity (caspase-3) SK-N-SH (AID 661); settings: SK-N-SH caspase-3 activation, qHTS, DMSO as zero, staurosporine as full; series mostly up to 91.7 µM
Method in brief: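 Caspase 3/7 activation was read by luminogenic substrate cleavage after 16 hour treatment of SK-N-SH cells. Signal was scaled between DMSO and 10 uM staurosporine, and concentration-response data were fitted with the Hill equation for AC50.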

[23] = Cellular Toxicity (caspase-3) H-4-II-E (AID 663); settings: H-4-II-E rat hepatoma, scaled: DMSO 0%, 100 µM tamoxifen 100%; series mostly up to 92.2 µM;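 further: cells exposed to compound for 16 hr before readout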
Method in brief: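 Caspase 3/7 activation measured by luminescent aminoluciferin substrate cleavage after 16 hr compound treatment of H-4-II-E cells in complete medium. Increase normalized between DMSO (basal) and 100 uM tamoxifen (100%); Hill-equation AC50 from concentration-response.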

Measured: Potency

CC(C)(c1cc(Br)c(O)c(Br)c1)c1cc(Br)c(O)c(Br)c1
inactive: [1] > 92 µM | [2] > 92 µM | [3] > 92 µM | [4] > 92 µM | [5] > 92 µM | [6] > 92 µM | [7] | [8] | [9] | [10] | [11] | [12] | [13] | [14] | [15] | [16] | [17] | [18] | [19] | [20] | [21] | [22] | [23]
